Measurements taken from PubChem BioAssay (NCI).
Compounds without any hit were thinned out: in the full panel of roughly 79,000, 15% have a hit. Activity calls are given as the source filed them. Cut-off read from the data, not from the text of the source: active = growth inhibition above about 70%; inactive = the rest.

Assay: NCI Yeast Anticancer Drug Screen. Data for the rad50 strain (AID 155);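 note: 0% = growth of vehicle-only cultures of the same strain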
Settings: S. cerevisiae rad50 strain growth inhibition; at 50.0 µM; stronger effect = higher value
Outline: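 Vehicle-treated cultures provide the reference for the growth inhibition reported for compound-exposed, repair-deficient yeast.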
For `O=S(Cc1ccccc1)/C(=C/NC(=S)Nc1cc(Cl)ccc1Cl)c1ccccc1` (configuration not stated), the growth inhibition was 3.6% (inactive). In the case of `CC(=O)c1cc(O)ccc1O`, the growth inhibition is reported as -6.45% (inactive). With `Cc1cc(Cc2ccccc2)c(O)c(Cc2ccccc2)c1` the growth inhibition was 50.1% (inactive). For `CC(CC(CCC(=O)O)(c1ccccc1)c1ccccc1)N(C)C` (configuration not stated), the growth inhibition was 19.6% (inactive). With `COC(c1ccc2c(c1)OCO2)C(C)Br` (configuration not stated) the growth inhibition was 7.45% (inactive). In the case of `O=C1Nc2ccccc2/C1=C\c1ccccc1O`, the growth inhibition is reported as 25.2% (inactive). In the case of `C=C1SC(=Nc2c(C)cccc2C)N(c2nc(Cl)nc(Cl)n2)C12CCCCC2`, the growth inhibition is reported as 21% (inactive). In the case of `Clc1cccc(Cl)c1CSc1nc2ccccc2n2cccc12`, the growth inhibition is reported as -13.3% (inactive). For `CCCCCCCCCCCCCCCCCC(=O)NCCNC(=O)CCCCCCCCCCCCCCCCC`, the growth inhibition was -5.7% (inactive). With `CN1CCN(C(=S)S)CC1` the growth inhibition was 0.3% (inactive). For `Cc1c(-c2ccc(C3CCCCC3)cc2)nc2ccc(F)cc2c1C(=O)O`, the growth inhibition was 15.3% (inactive). With `COc1cc(C(=O)N2CCN(c3ccccc3)CC2)c2ccccc2n1` the growth inhibition was -3.8% (inactive). In the case of `CS(=O)(=O)c1ccc(/C=C\C(=O)O)cc1`, the growth inhibition is reported as 19.6% (inactive). In the case of `CC(C)Sc1ncnc2nc[nH]c12`, the growth inhibition is reported as 2.4% (inactive). For `Cc1ccc(O)c(N)c1`, the growth inhibition was 2.1% (inactive). With `CCOC(=O)c1c[nH][nH]c1=O` the growth inhibition was -9.05% (inactive). For `Nc1ccccc1SC1CC(=O)N(c2ccc(Cl)c(Cl)c2)C1=O` (configuration not stated), the growth inhibition was -2.05% (inactive). In the case of `CC1CCC(C(C)(C)[N+](C)(C)C)CC1` (configuration not stated), the growth inhibition is reported as 40.2% (inactive). In the case of `CCOP(=O)(OCC)/C(=C\N1C(=O)CC(=O)NC1=S)C(=O)OC`, the growth inhibition is reported as -29.9% (inactive). With `O=[N+]([O-])c1c(Cl)ncnc1Cl` the growth inhibition was -52.5% (inactive). In the case of `O=[n+]1ccn([O-])c2ccccc21`, the growth inhibition is reported as 11.3% (inactive). With `CC1CC2C3CCC4=CC(=O)CCC4(C)C3CCC2(C)C1(O)C(=O)CO` (configuration not stated) the growth inhibition was 2% (inactive). With `COC(=O)c1ccc([N+](=O)[O-])c(C)c1` the growth inhibition was -33.2% (inactive). In the case of `Clc1cccc(Cl)c1C1CSc2ccccc2N=C1c1ccccc1` (configuration not stated), the growth inhibition is reported as -2.55% (inactive). With `C(=C\c1ccncc1)/c1ccncc1` the growth inhibition was 27.9% (inactive). With `Cc1ccc[n+](CCC(N)=O)c1` the growth inhibition was -18.4% (inactive). In the case of `c1ccc(Nc2ccccn2)nc1`, the growth inhibition is reported as -10.2% (inactive). With `c1ccc(Oc2c3ccccc3nc3ccccc23)cc1` the growth inhibition was 2.75% (inactive). With `O=Cc1ccc(F)cc1` the growth inhibition was -7.9% (inactive). In the case of `CCOC(=O)CSCCC#N`, the growth inhibition is reported as 2.85% (inactive). With `Cc1cccc2ccccc12` the growth inhibition was -9.65% (inactive). With `CC(C)c1ccccc1NC(=O)N1CCC(C(C)C)CC1` the growth inhibition was -20.8% (inactive). For `O=C(O)C1CSC(c2ccccc2)N1` (configuration not stated), the growth inhibition was 1.95% (inactive). In the case of `Ic1cccs1`, the growth inhibition is reported as 34.9% (inactive). With `O=C1NCC2CCCC1C2` (configuration not stated) the growth inhibition was 6.5% (inactive). For `CCCCOC(=O)c1ccccc1O`, the growth inhibition was 9.35% (inactive). With `O=S(Cc1ccccc1)/C(=C/NC(=S)Nc1ccccc1)c1ccccc1` (configuration not stated) the growth inhibition was -26.7% (inactive).
